Measurements reported in PubChem BioAssay (NCI).
“And” between values parts separate entries of the source, which are not always exact repeats. Equal entries are not always repeated. Compounds without any hit were thinned out: in the full panel of roughly 83,000, 20% have a hit.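 Each cell line was grown in a 96-well plate and treated with one concentration of compound for 48 hours. Values below 10 were considered active.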 The source made the active and inactive calls.

Tested on: K-562 leukemia
Assay: NCI-60 one-dose screen, 48 h (100 = growth as untreated, 0 = no growth, -100 = all killed)
Settings: 10 µM unless noted

| Compound | growth |
| --- | --- |
| S=c1nn[nH]n1C1CCCCC1 | 122% (inactive) |
| CCCC(=O)Oc1ccc(CC)cc1 | 96.7% (inactive) |
| CC(CN(C)C)CN1c2ccccc2Sc2ccccc21 (stereo not drawn) | 67.2% (inactive) and 72.1% (inactive) and 49.8% (inactive) |
| O=S(=O)(O)c1ccc2cc(O)ccc2c1 | 103% (inactive) |
| C(#CCN1CCOCC1)CCCN1CCOCC1 | 114% (inactive) and 113% (inactive) |
| COc1cc(Cl)ccc1C | 83.3% (inactive) |
| Clc1ccc(/C=C/c2ccc3ccccc3n2)cc1 | 17.7% (inactive) and 91.2% (inactive) and 87.3% (inactive) |
| CCC(C)(O)CCC(C)(O)CC (stereo not drawn) | 99.3% (inactive) |
| CC1(C)CC(=O)NC1=O | 94.8% (inactive) |
| Cc1ccc(NC(=S)N/C=C(\c2ccccc2)S(=O)Cc2ccccc2)c(C)c1 (stereo not drawn) | 98.2% (inactive) |
| COC(=O)c1ccccc1Cl | 8.26% (active) |
| N#Cc1c(N)nc2c(c(-c3ccc(Cl)cc3)nn2-c2ccccc2)c1C#N | 97.6% [100 µM] (inactive) |
| Cn1c(-c2ccccc2)cc(=O)cc1-c1ccccc1 | 99.8% (inactive) |
| CC(C)(C)C1CCC(=NO)CC1 (stereo not drawn) | 128% (inactive) |
| CC1=CC(=O)c2cccc(NC3=NCCO3)c21 | 82.4% (inactive) |
| CCOC(C)=N | 102% (inactive) |
| O=C(N=C1C(=O)C2(CCCCC2)C2(N=C(c3ccccc3)OC2=O)C12CCCCC2)c1ccccc1 (stereo not drawn) | 54.4% (inactive) |
| Cc1ccc2cccc([N+](=O)[O-])c2n1 | 91% (inactive) and 88.7% (inactive) |
| CCOc1ccc(/C=C\C(=O)O)cc1 | 103% (inactive) |

| Compound | growth |
| --- | --- |
| O=C(Nc1ccccc1)OCC(CN1CCCCC1)OC(=O)Nc1ccccc1 (stereo not drawn) | 89% (inactive) |
| CSc1nc(N)c(N)c(N)n1 | 101% (inactive) |
| O=C(O)c1cc(=O)[nH]c(=O)[nH]1 | 106% (inactive) and 115% (inactive) |
| C/C=C/C(=O)OCCCCCCCCCCCC | 93.3% (inactive) |
| CCOC(=O)C1=CC(=O)CC(C)(C)O1 | 42% (inactive) and 104% (inactive) |
| CCN(CC)CCO/N=C1\CC(c2ccc(OC)c(OC)c2)Oc2ccccc21 (stereo not drawn) | 82.6% (inactive) |
| NC1=NC(c2ccccc2)N=C(Nc2ccccc2)N1 (stereo not drawn) | 53.4% (inactive) and 65.1% (inactive) |
| Cc1cnc(N)s1 | 92.9% (inactive) |
| CC1=CC(=O)C=CC1=Nc1ccc(N(C)C)cc1 | 62% (inactive) and 7.74% (active) |
| C#CCOC(=O)C(N)CS (stereo not drawn) | 102% (inactive) |
| O=C(O)c1ccc2c3ccc(C(=O)O)c4c(C(=O)O)ccc(c5ccc(C(=O)O)c1c25)c43 | 113% (inactive) |
| COc1ccc2nccc(Cl)c2c1 | 110% (inactive) |
| COC(=O)c1nc(N)nc(C(=O)OC)c1C(=O)c1cccc2ccccc12 | 111% (inactive) |
| C/C(CC(C)C)=N/NC(N)=S | 56.2% (inactive) |
| Cc1c(Cl)c(C)c(Cc2c(C)c(Cl)c(C)c(Cl)c2O)c(O)c1Cl | 20.1% (inactive) |
| CCCC(=O)Oc1ccc2ccccc2c1 | 95.7% (inactive) |
| CCOC(=N)c1ccc(C(=N)OCC)cc1 | 98.7% (inactive) |
| COc1ccc(/C=C/C(=O)O)cc1OC | 96.7% (inactive) and 105% (inactive) |
| CCCC(=O)OCC(COC(=O)CCC)OC(=O)CCC | 97.7% (inactive) |
